Inconclusive results are not listed. Unmarked numbers belong to inactive results. Activity calls are given as the source filed them. Calls come from the whole dose curve; as a rule, active = well fitted activation curve with a large enough effect in the signal ratio in the repeat runs (not every such curve was filed as active); inconclusive = weak or mixed curves, or effect the other way; inactive = flat fitted curve, though single readings scatter; the % refers to the signal ratio.
% is set by controls: 0 for no effect and ±100 for the full control effect; potency is the fitted concentration of half-maximal effect.

Chain of Estrogen receptor beta (Homo sapiens) (Q92731 whole entry, looked up): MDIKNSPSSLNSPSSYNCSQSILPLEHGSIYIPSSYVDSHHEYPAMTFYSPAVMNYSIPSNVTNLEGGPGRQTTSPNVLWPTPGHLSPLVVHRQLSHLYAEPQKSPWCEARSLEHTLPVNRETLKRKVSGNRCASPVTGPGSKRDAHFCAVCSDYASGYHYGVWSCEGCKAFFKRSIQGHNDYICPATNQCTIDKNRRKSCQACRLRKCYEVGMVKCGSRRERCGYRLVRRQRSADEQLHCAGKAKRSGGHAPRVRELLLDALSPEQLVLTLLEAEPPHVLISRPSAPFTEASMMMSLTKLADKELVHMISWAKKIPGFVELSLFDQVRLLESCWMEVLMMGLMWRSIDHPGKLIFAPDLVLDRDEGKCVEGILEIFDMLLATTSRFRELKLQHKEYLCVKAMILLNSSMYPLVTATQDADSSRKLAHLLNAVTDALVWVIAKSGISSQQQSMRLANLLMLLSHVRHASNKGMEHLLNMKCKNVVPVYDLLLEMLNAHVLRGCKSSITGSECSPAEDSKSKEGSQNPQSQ

The experiment deals with Estrogen receptor beta (Homo sapiens) (UniProt Q92731). Kind of experiment: qHTS assay to identify small molecule agonists of the estrogen receptor beta (ER-beta) signaling pathway (AID 1259377). The following applies: ER-beta-UAS-bla HEK293T, beta-lactamase FRET ratio, 16 h; series mostly up to 92.4 µM; activation: at the top concentration. From the text:
U.S. Tox21 Program National Center for Advancing Translational Sciences [NCATS] NIH Chemical Genomics Center [NCGC] U.S. Environmental Protection Agency [EPA] National Institutes of Environmental Health Sciences [NIEHS] National Toxicology Program [NTP] U.S. Food and Drug Administration [FDA] Tox21 Assay Overview: Estrogen receptor (ER), a nuclear hormone receptor, plays an important role in development, metabolic homeostasis and reproduction. Two subtypes of ER, ER-alpha and ER-beta, have similar expression patterns with some uniqueness in both types. Endocrine disrupting chemicals (EDCs) and their interactions with steroid hormone receptors like ER causes disruption of normal endocrine function. To identify the compounds that activate ER signaling, an ER beta-UAS-bla GripTite cell line (Life technologies, Madison, WI, USA) containing a beta-lactamase reporter gene under the control of an Upstream Activator Sequence (UAS) was used to screen Tox21 10K compound library.
Tox21 Assay Protocol Summary: ER-beta-UAS-bla HEK293T cells were dispensed at 2,000 cells/5 uL of assay medium containing 2% charcoal stripped FBS per well into black wall/clear-bottom 1536-well plates using a Multidrop Combi (ThermoFisher Scientific, Waltham, MA) dispenser. After the assay plates were incubated at a 37C and 5% CO2 for 6 hr, 23 nL of compounds dissolved in DMSO, positive controls or DMSO only was transferred to the assay plate by a Pintool station (Kalypsys, San Diego, CA). The plates were incubated at 37C and 5% CO2 for 16 hr. Then 1 uL of LiveBLAzerTM B/G FRET substrate was added using a BioRAPTR FRD (Flying Reagent Dispenser, Aurora Discovery, San Diego, CA). After the plates were incubated at room temperature for 2 hours, fluorescence intensity was measured by an Envision plate reader (PerkinElmer, Shelton, CT).
In general terms: In qHTS, concentration-response curves come from the screen itself.
Regarding `CN(C)c1ccc(N)cc1`, the “activation” value was -3.43%. Still for that read-out and setting: the value for `CC1(C)C(C=C(Cl)Cl)C1C(=O)OC(C#N)c1ccc(F)c(Oc2ccccc2)c1` (stereo not given) was -0.88%; that for `CSSC` was 1.3%.

`CCCCCON=O`: the “activation” value was -1.65%.

For the molecule `CC(C)C(Nc1ccc(C(F)(F)F)cc1Cl)C(=O)OC(C#N)c1cccc(Oc2ccccc2)c1` (stereo not given), the “activation” value was -0.248%. The same measure, in the same setting: the value for `CCCCCCCCCCCCCCn1cc[n+](C)c1` was 0.684%; that for `CSC1=N[C@@](C)(c2ccccc2)C(=O)N1Nc1ccccc1` was -3.37%; that for `Nc1ccccc1-c1ccccc1` was -0.538%. Same read-out and setting: the value for `CC1(C)[C@H](/C=C2\CCSC2=O)[C@@H]1C(=O)OCc1coc(Cc2ccccc2)c1` was 2.37%.

As for `CC(C)Br`, the “activation” value is 0.409%. Still for that read-out and setting: in the case of `ClSC(Cl)(Cl)Cl` it was 2.52%.

Consider `c1ccc(Nc2ccc(Nc3ccccc3)cc2)cc1`, for which the “activation” value is 0.883%. Still for that read-out and setting: the value for `Cc1cccc(Cc2cnc[nH]2)c1C` was 2.78% [at 42.5 µM]; that for `CCCCc1ccccc1` was -0.73%.

On to `CCNc1nc(NC(C)C(C)C)nc(SC)n1` (stereo not given), for which the “activation” value is 0.766%. On the same count and under the same terms, the value for `CC(C)=CC1C(C(=O)OC(C#N)c2cccc(Oc3ccccc3)c2)C1(C)C` (stereo not given) was 1.81%; that for `O=[N+]([O-])c1ccccc1-c1ccccc1` was 10.6%; that for `CCC(C)Br` (stereo not given) was -2.8%. Same read-out and setting: the value for `CCC[CH2][Sn]([CH2]CCC)([O]C(C)=O)[O]C(C)=O` was -11.3%. The same measure, in the same setting: in the case of `O=C(N[C@H]1N=C(c2ccccc2F)c2cccc3c2N(CC3)C1=O)c1cc2ccccc2[nH]1` it was -1.25% [at 42.5 µM]; in that of `CC1CN1` (stereo not given), 2.54%. On to `Cc1c([N+](=O)[O-])cc2c(c1[N+](=O)[O-])C(C)(C)CC2(C)C`, for which the “activation” value is 3.68%. In the case of `CC[C@]1(O)CC[C@H]2[C@@H]3CCC4=CCCC[C@@H]4[C@H]3CC[C@@]21C`, the Potency is 6.7 nM (active). Regarding `Clc1ccc(C(Cl)(Cl)Cl)cc1Cl`, the “activation” value is -2.06%. On the same count and under the same terms, the value for `O=Cc1ccccc1` was -2.82%.

As to `CCc1cccc(C)c1N(C(=O)CCl)[C@@H](C)COC`, the “activation” value was -4.61%. Still for that read-out and setting: in the case of `Oc1cc(Cl)c(Cl)c(Cl)c1Cl` it was -7.1%; in that of `CSC(=O)c1c(C(F)F)nc(C(F)(F)F)c(C(=O)SC)c1CC(C)C`, -0.0419%. With `COP(=O)(OC)Oc1ccc([N+](=O)[O-])cc1`, the “activation” value is 1.25%. On the same count and under the same terms, the value for `CN/C(=N\[N+](=O)[O-])NCc1cnc(Cl)s1` was -1.35%.

Take `CCOP(=S)(NC(C)C)Oc1ccccc1C(=O)OC(C)C` (stereo not given): the “activation” value was -6.58%.

With `C#CCO`, the “activation” value is 1.44%. Still for that read-out and setting: the value for `COP(=S)(OC)Oc1ccc([N+](=O)[O-])c(C)c1` was -2.96%; that for `C[N+]1(C)[C@@H]2CC[C@H]1CC(OC(=O)C(CO)c1ccccc1)C2` (stereo not given in full) was -0.368% [at 42.5 µM]; that for `O=[N+]([O-])c1ccc(Cl)c(Cl)c1Cl` was -0.901%. The same measure, in the same setting: in the case of `CC(C)[C@@H](Nc1ccc(C(F)(F)F)cc1Cl)C(=O)OC(C#N)c1cccc(Oc2ccccc2)c1` (stereo not given in full) it was 0.141%; in that of `COP(=S)(NC(C)C)Oc1ccc(C)cc1[N+](=O)[O-]` (stereo not given), 0.021%. On the same count and under the same terms, in the case of `CC(Cl)CCl` (stereo not given) it was 1.34%. With `CCC(C)c1cccc(C(C)CC)c1O` (stereo not given), the “activation” value is -0.936%. Still for that read-out and setting: in the case of `CNC(=O)CSP(=O)(OC)OC` it was -1.65%.
